Assay outcomes deposited in PubChem by several laboratories.
Shown are actives, neighbours in structure and some others; about 4.2% of the full set was active somewhere.
AHR activator: activates the human aryl hydrocarbon receptor. hit rate 2.5% among 320,000. activation, % at 5 µM. AHR-responsive luciferase reporter cells, luminescence. P35869. AID 2796; in the data active = activation above about 47%;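 also: 0% = vehicle wells and 100% = reference agonist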
Target sequence (P35869 whole entry, looked up): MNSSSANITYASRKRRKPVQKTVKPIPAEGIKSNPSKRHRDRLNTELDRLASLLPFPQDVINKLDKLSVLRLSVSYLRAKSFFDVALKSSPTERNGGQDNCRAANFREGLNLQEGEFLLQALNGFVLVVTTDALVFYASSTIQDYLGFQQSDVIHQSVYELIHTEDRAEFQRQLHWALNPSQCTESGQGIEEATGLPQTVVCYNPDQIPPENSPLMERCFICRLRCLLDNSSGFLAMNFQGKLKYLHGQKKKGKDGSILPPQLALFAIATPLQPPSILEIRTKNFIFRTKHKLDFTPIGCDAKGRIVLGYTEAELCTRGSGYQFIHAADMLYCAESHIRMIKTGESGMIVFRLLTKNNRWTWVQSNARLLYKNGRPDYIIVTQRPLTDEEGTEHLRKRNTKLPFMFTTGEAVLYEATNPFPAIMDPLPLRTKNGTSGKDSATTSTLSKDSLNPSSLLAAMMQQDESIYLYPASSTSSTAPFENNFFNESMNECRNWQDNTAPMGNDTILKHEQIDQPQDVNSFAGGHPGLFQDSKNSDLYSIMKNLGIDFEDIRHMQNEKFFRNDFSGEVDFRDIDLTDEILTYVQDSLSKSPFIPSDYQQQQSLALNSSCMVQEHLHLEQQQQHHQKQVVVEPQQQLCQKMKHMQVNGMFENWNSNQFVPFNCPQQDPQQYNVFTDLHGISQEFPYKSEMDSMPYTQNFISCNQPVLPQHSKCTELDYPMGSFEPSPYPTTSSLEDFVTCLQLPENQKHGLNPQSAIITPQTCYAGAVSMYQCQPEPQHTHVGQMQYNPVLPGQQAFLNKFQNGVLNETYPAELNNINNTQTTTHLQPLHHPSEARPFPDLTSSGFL
esBAF inh: inhibitors of esBAF chromatin remodeling in mouse ES cells; Bmi1-luciferase knock-in reporter, 24 h; 100% = twice the neutral-well signal; reporter increase, % at 12.5 µM; hit rate 2% among 350,000; in the data active = activation above about 40%; inconclusive = no clear call, values can overlap the other calls;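 also: 0% = median of the plate's neutral control wells and 100% = double that signal; a rise in the Bmi1 reporter signal indicates esBAF inhibition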
MITF act: activators of MITF-driven TRPM1 promoter activity in SK-MEL-5 cells; SK-MEL-5 TRPM1-promoter luciferase, 24 h; % of positive control, neutral wells = 0; activation, % at 12.5 µM; hit rate 0.75% among 300,000;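 active = mean activation of at least 80% with every replicate also reaching 80%; inconclusive = mean reaches 80% but some replicate falls short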;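 also: 0% = neutral control wells and 100% = parthenolide positive control wells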
GAA850 FXN act: frataxin GAA850 promoter activation. activation, % at 6 µM. AID 540364. hit rate 0.56% among 360,000. HEK293 lucGAA850 FXN promoter luciferase reporter, 24 h; percent of 10 µM SAHA response;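 active = activation above the average of all compounds screened plus 3 SD, cutoff fixed separately per campaign, cut at about 7.5% in these data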;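 also: 0% = DMSO wells and 100% = 10 µM SAHA wells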
Wnt act: activates Wnt/beta-catenin signaling in a reporter cell assay; activation, % at 9.35 µM; activator, plate reader; AID 743398; hit rate 1.2% among 300,000; in the data active = activation above about 30%, passing the limit was not always enough; inconclusive = no clear call, values can overlap the other calls;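 also: 0% = neutral control wells and 100% = positive control wells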
AHR act confirm: human AHR activation, confirmation; human cells, AHR-responsive luciferase reporter, luminescence; hit rate 87% among 2,300; AID 2845; shares compounds with AHR activator; activation, % at 9 µM; in the data active = activation above about 49%;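 also: HepG2 hepatoma cells carrying a DRE-driven firefly luciferase reporter; 0% = vehicle wells and 100% = reference agonist wells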
PXR act counter: PXR activation, counter-screen for AHR activators; cell-based PXR reporter, luciferase luminescence; hit rate 88% among 2,300; activation, % at 11.6 µM; shares compounds with AHR activator; in the data active = activation above about 11%;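 also: human hepatoma DPX-2 cells expressing full-length human PXR; 0% = DMSO and 100% = reference agonist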
Starred values were filed as active, the others as inactive.

For Cc1ccccc1NC(=O)/C(C#N)=C\c1ccsc1 the results were AHR activator 84*, MITF act -1, GAA850 FXN act 6, Wnt act 6, AHR act confirm 50* and PXR act counter 62*.
For NNC(=O)c1nn(-c2ccc(Cl)cc2)cc1O the results were AHR activator 8, esBAF inh -1, MITF act -11, GAA850 FXN act 0 and Wnt act 3.
`C[C@@H]1CCCCO[C@H](CN(C)C(=O)c2ccccc2)[C@H](C)CN([C@@H](C)CO)C(=O)c2cc(N(C)C)ccc2O1` gave esBAF inh 0.
For COc1ccccc1-c1noc(-c2ccco2)n1 the results were AHR activator 90*, esBAF inh 21, MITF act 90*, GAA850 FXN act 5, Wnt act -2, AHR act confirm 120* and PXR act counter 17*.
`Cn1ncc(Cl)c1C(=O)Nc1sc2c(c1C(N)=O)CCC2` gave AHR activator 121*, esBAF inh 12, GAA850 FXN act -4, Wnt act 0, AHR act confirm 96* and PXR act counter 137*.
For O=C(NCCc1ccncc1)Nc1cccc(Cl)c1 the results were AHR activator 90*, esBAF inh 4, MITF act 5, GAA850 FXN act 0, Wnt act 3, AHR act confirm 56* and PXR act counter 17*.
COCCn1c(-c2ccc(Br)cc2)csc1=Nc1cccnc1 was read as AHR activator 11, MITF act 5, GAA850 FXN act -1 and Wnt act 2.
Screening O=C(N/N=C\c1ccc(Cl)cc1)c1sccc1-n1cccc1 returned AHR activator 97*, esBAF inh 23, MITF act 9, GAA850 FXN act 0, Wnt act 2, AHR act confirm 124* and PXR act counter 24*.
`COc1cccc(OC)c1C(=O)Nc1nc2ccc([N+](=O)[O-])cc2s1` gave AHR activator 81*, esBAF inh 5, MITF act 3, GAA850 FXN act -2, Wnt act -4, AHR act confirm 75* and PXR act counter 9.
COc1cccc(NC(=O)CN(C)C(=O)c2csc3c2CCCC3)c1 was read as AHR activator 3, esBAF inh -6, MITF act 6, GAA850 FXN act 2 and Wnt act -2.
Screening Clc1ccc(SCNc2ccccc2Cl)cc1 returned AHR activator 0, esBAF inh 7, MITF act -11, GAA850 FXN act 3 and Wnt act 3.
CC(=O)N(C)C[C@@H]1Oc2cc(C#CC(C)(C)O)ccc2S(=O)(=O)N([C@@H](C)CO)C[C@H]1C was read as esBAF inh 2.
`Cc1cc(C)n2ncc(-c3cccc(Br)c3)c2n1` gave AHR activator 88*, esBAF inh 24, MITF act -4, GAA850 FXN act 1, Wnt act 9, AHR act confirm 120* and PXR act counter 24*.
For COC(=O)Nc1nnc(-c2ccccc2OC)s1 the results were AHR activator 107*, MITF act 45, GAA850 FXN act 7, Wnt act 49*, AHR act confirm 140* and PXR act counter 17*.
`O=C(Nc1cc(Cl)cc(Cl)c1)c1cccc(OC(F)F)c1` gave AHR activator 81*, esBAF inh 15, MITF act 3, GAA850 FXN act 2, AHR act confirm 94* and PXR act counter 44*.
CN1C(=O)c2cc(NC(=O)C3CCCC3)ccc2OC[C@@H]2O[C@@H](CC(=O)NCC(F)(F)F)CC[C@H]21 was read as esBAF inh -8.
`COc1cccc(-n2c(=S)sc3c(=O)n(-c4ccccc4OC)c(=S)[nH]c32)c1` gave AHR activator 4, MITF act 4, GAA850 FXN act 1 and Wnt act -1.
Screening Cc1cc(C)c(C#N)c(SCC(=O)c2ccccc2)n1 returned AHR activator 148*, MITF act 14, GAA850 FXN act 1, Wnt act 2, AHR act confirm 153* and PXR act counter 29*.
Screening Cc1ccc(C(=O)NCCNc2nc3cc(C)c(C)cc3cc2C)cc1 returned AHR activator 82*, esBAF inh -9, MITF act 11, GAA850 FXN act 3, Wnt act -5, AHR act confirm 77* and PXR act counter 28*.
`C[C@@H]1CN([C@@H](C)CO)C(=O)c2cc(NS(=O)(=O)c3ccc(F)cc3)ccc2O[C@@H]1CN(C)C` gave esBAF inh -2.
c1cc(-c2cc3cc4c(cc3cn2)OCO4)cs1 was read as AHR activator 118*, esBAF inh 77*, MITF act inconclusive, GAA850 FXN act 4, Wnt act 50*, AHR act confirm 114* and PXR act counter 25*.
COc1cc(/C=C2\CC/C(=C\c3cc(OC)c(O)c(OC)c3)C2=O)cc(OC)c1O was read as AHR activator 2, MITF act -64, GAA850 FXN act -4 and Wnt act 11.
For C[C@H](CO)N1C[C@H](C)[C@@H](CN(C)C(=O)Nc2ccc(C(F)(F)F)cc2)Oc2ccc(NC(=O)Cc3cn(C)c4ccccc34)cc2CC1=O the results were esBAF inh 5.
`O=[N+]([O-])c1cccc(C(=Nc2ccccc2Cl)NO)c1` gave AHR activator 85*, esBAF inh -5, MITF act -2, GAA850 FXN act 0, Wnt act -4, AHR act confirm 73* and PXR act counter 50*.
C[C@@H]1CN([C@H](C)CO)C(=O)c2cc(C#CCN(C)C)cnc2O[C@H]1CN(C)C(=O)Nc1cccc(F)c1 was read as esBAF inh -4.
For S=C(Nc1ccccc1)c1nc2ccccc2s1 the results were AHR activator 124*, MITF act 31, GAA850 FXN act 6, Wnt act 56*, AHR act confirm 142* and PXR act counter 10.
Screening CC1(Cc2ccccc2C#N)C(=O)Nc2cc(-c3ccccc3Cl)ccc21 (stereo unspecified) returned esBAF inh 0, GAA850 FXN act 4 and Wnt act -3.
CO[C@H]1CN(C)C(=O)c2ccc(NC(=O)C3CCC3)cc2OC[C@@H](C)N(Cc2ccncc2)C[C@@H]1C was read as esBAF inh -1.
For Clc1cccc(Nc2nc(-c3ccncc3)cs2)c1 the results were AHR activator 98*, MITF act inconclusive, GAA850 FXN act 7, Wnt act 10, AHR act confirm 96* and PXR act counter 11*.
For COc1ccc(/C=N/Nc2nc3ccccc3[nH]2)cc1OC the results were AHR activator 111*, MITF act inconclusive, GAA850 FXN act 7, Wnt act 12 and AHR act confirm 86*.
C[C@@H]1CN([C@H](C)CO)C(=O)c2cc(NC(=O)CCCN(C)C)ccc2O[C@@H](C)CCCCO[C@@H]1CN(C)CC1CCCCC1 was read as esBAF inh 2.
